The target in assay [1] is Bile acid receptor (Homo sapiens) (UniProt Q96RI1). In words: ATG_IR1_CIS: Attagene CIS-FACTORIAL HepG2 Assay for human Nuclear Receptor Subfamily 1 Group H Member 4 (NR1H4), IR1 submotif (AID 2282946). The conditions noted are these: IR1 reporter transcription, actives raise or lower the signal. In a few lines: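 HepG2 cells transiently transfected with multiplexed cis-element reporter units read endogenous transcription factor activity. After 24 h compound exposure, reporter mRNA was quantified by RT-PCR, fluorescent labelling, HpaI digestion and capillary electrophoresis; bidirectional fitting versus DMSO baseline.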

Assay [2] in a line: ATG_GRE_CIS: Attagene CIS-FACTORIAL HepG2 Assay for human Glucocorticoid Response Elements (GRE) (AID 2282947). To be noted: HepG2 GRE cis-reporter, Attagene multiplex mRNA; actives raise or lower the signal. In a few lines: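 Reporter transcripts read by RT-PCR with capillary electrophoresis fluorescence after a 24 h chemical exposure of HepG2 cells transiently transfected with multiple cis-element reporter units. Gain or loss fitted against DMSO.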

A short description of assay [3]: ATG_ISRE_CIS: Attagene CIS-FACTORIAL HepG2 Assay for human Interferon Regulatory Factor 1 (IRF1) binding to an Interferon-Stimulated Response Element (ISRE) (AID 2282948). To be noted: HepG2 ISRE cis-reporter (Attagene), mRNA transcription readout; actives raise or lower the signal. In a few lines:
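Endogenous transcription factor activity read as reporter transcript abundance via RT-PCR and capillary electrophoresis. HepG2 cells transiently transfected, 24 h chemical exposure. Gain or loss fitted against DMSO baseline.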

The nature of assay [4]: ATG_M_32_CIS: Attagene CIS-FACTORIAL HepG2 Assay for M32 Transcription Factor (Internal Marker) (AID 2282949).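 Further: background control marker of the multiplexed CIS panel rather than a real target.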 The conditions noted are these: HepG2 Attagene cis-factorial M32 reporter, mRNA; actives raise or lower the signal. In a few lines:
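HepG2 human liver cells transiently transfected with cis-promoter-driven multiple reporter transcription units, dosed 24 h. Reporter mRNA quantified by RT-PCR, FAM-labelled primer extension, HpaI digest and capillary electrophoresis; bidirectional fit versus DMSO baseline.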

Assay [5] can be described thus: ATG_M_06_CIS: Attagene CIS-FACTORIAL HepG2 Assay for M06 Transcription Factor (Internal Marker) (AID 2282950). The conditions noted are these: HepG2 Attagene CIS-FACTORIAL M06 internal marker reporter; actives raise or lower the signal. In a few lines: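 Measured 24 h post-dosing in transiently transfected HepG2 cells, this internal-marker endpoint reports reporter mRNA via RT-PCR with fluorescent primer extension and capillary electrophoresis. DMSO served as negative control and baseline for bidirectional fitting.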

For assay [6], the target named is Hypoxia-inducible factor 1-alpha (Homo sapiens) (UniProt Q16665). The experiment in a line: ATG_HIF1a_CIS: Attagene CIS-FACTORIAL HepG2 Assay for human Hypoxia Inducible Factor 1 (HIF1A) (AID 2282951). To be noted: HepG2 Attagene cis-factorial HIF1a reporter transcription; actives raise or lower the signal. In a few lines: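 Dosed 24 h, transfected HepG2 cells yielded total RNA whose reporter transcripts were RT-PCR-amplified and sized by capillary electrophoresis using fluorescent labelling; DMSO defined baseline, with gain and loss of signal both fitted.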

For assay [7], the target named is Hepatocyte nuclear factor 6 (Homo sapiens) (UniProt Q9UBC0). In words: ATG_HNF6_CIS: Attagene CIS-FACTORIAL HepG2 Assay for human Hepatocyte Nuclear Factor 6 (HNF6) (AID 2282952). The conditions noted are these: HepG2 Attagene cis-factorial HNF6 reporter transcription; actives raise or lower the signal. In a few lines:
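Endogenous transcription factor activity in human HepG2 liver cells was captured through cis-regulated reporter constructs. After 24 h treatment, reporter mRNA was measured by RT-PCR with capillary electrophoresis, and activity was fitted in both directions relative to DMSO.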

In assay [8] the target is Heat shock factor protein 1 (Homo sapiens) (UniProt Q00613). The experiment in a line: ATG_HSE_CIS: Attagene CIS-FACTORIAL HepG2 Assay for human Heat Shock Transcription Factor 1 (HSE) (AID 2282953). To be noted: HepG2 HSE cis-reporter, Attagene RNA transcription; actives raise or lower the signal. In a few lines:
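Reporter mRNA induction in HepG2 is measured 24 h after dosing, using transiently transfected multiplexed cis-regulated reporter units. Signal comes from capillary electrophoresis of labelled RT-PCR products, with DMSO as negative control.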

Assay [9] can be described thus: ATG_MRE_CIS: Attagene CIS-FACTORIAL HepG2 Assay for human Metal Responsive Element (MRE) (AID 2282954). To be noted: HepG2 MRE cis-reporter transcription, Attagene multiplex; actives raise or lower the signal. In a few lines:
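Endogenous MRE-dependent transcription read as reporter mRNA in transiently transfected human HepG2 cells at 24 h. RNA reverse-transcribed, PCR-amplified, labelled and resolved by capillary electrophoresis; gain or loss relative to DMSO.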

Assay [10] is described as follows: ATG_PBREM_CIS: Attagene CIS-FACTORIAL HepG2 Assay for human Phenobarbital-responsive Enhancer Module (PBREM) (AID 2282955). The conditions noted are these: HepG2 PBREM cis-reporter, Attagene multiplexed transcription; actives raise or lower the signal. In a few lines: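 Transfected liver-derived HepG2 cells exposed 24 h; PBREM reporter transcript quantified via RT-PCR and capillary electrophoresis, with activity in either direction referenced to DMSO.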

The target in assay [11] is Paired box protein Pax-6 (Homo sapiens) (UniProt P26367). The experiment in a line: ATG_Pax6_CIS: Attagene CIS-FACTORIAL HepG2 Assay for human Paired Box 6 (PAX6) (AID 2282956). The conditions noted are these: HepG2 CIS-FACTORIAL PAX6 reporter transcription, RNA readout; actives raise or lower the signal. In a few lines: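 Read-out is reporter transcript level, measured by RT-PCR with fluorescent primer extension and capillary electrophoresis after 24 h dosing of transfected HepG2 cells. Activity in either direction fitted relative to DMSO control.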

Assay [12] in a line: ATG_PXRE_CIS: Attagene CIS-FACTORIAL HepG2 Assay for human Pregnane X Receptor Element (PXRE) (AID 2282957). The conditions noted are these: HepG2 Attagene CIS-FACTORIAL PXRE reporter, mRNA; actives raise or lower the signal. In a few lines:
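Endogenous transcription factor activity in HepG2 was gauged through induction of reporter mRNA driven by a cis-regulating promoter element, sampled 24 h post-treatment. Activity was fitted in both directions against DMSO negative control.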

The nature of assay [13]: ATG_PPRE_CIS: Attagene CIS-FACTORIAL HepG2 Assay for human Peroxisome Proliferator-activated Response Element (PPRE) (AID 2282958). The conditions noted are these: HepG2 PPRE cis-element reporter, Attagene transcription factor profiling; actives raise or lower the signal. In a few lines:
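Measured endpoint: PPRE-controlled reporter mRNA, detected by RT-PCR and capillary electrophoresis fluorescence, from transiently transfected HepG2 cells 24 h after dosing. Curves fitted in both directions using DMSO baseline.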

A short description of assay [14]: ATG_RORE_CIS: Attagene CIS-FACTORIAL HepG2 Assay for human RAR-related Orphan Receptor Element (RORE) (AID 2282959). To be noted: HepG2 Attagene cis-factorial RORE reporter, mRNA; actives raise or lower the signal. In a few lines: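 Transiently transfected HepG2 reporter cells were treated 24 h. Reporter transcripts were detected by RT-PCR and capillary electrophoresis, with bidirectional fitting against DMSO.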

Assay [15] in a line: ATG_Sox_CIS: Attagene CIS-FACTORIAL HepG2 Assay for human SRY-box transcription factor (SOX) (AID 2282960). The conditions noted are these: HepG2 Attagene cis-factorial SOX reporter, mRNA; actives raise or lower the signal. In a few lines: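 Gain- or loss-of-signal endpoint, fitted bidirectionally with DMSO as negative control. Based on reporter mRNA from transfected HepG2 cells harvested 24 h post-treatment and quantified via RT-PCR and capillary electrophoresis.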

In assay [16] the target is Transcription factor Sp1 (Homo sapiens) (UniProt P08047). The experiment in a line: ATG_Sp1_CIS: Attagene CIS-FACTORIAL HepG2 Assay for human Specificity Protein 1 (Sp1) (AID 2282961). The conditions noted are these: HepG2 Sp1 cis-reporter transcription, actives raise or lower the signal. In a few lines: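 Endpoint reflects endogenous Sp1 transcriptional activity, not an exogenous fusion protein: HepG2 cells with transfected cis-regulated reporters, 24 h dosing, RT-PCR/capillary electrophoresis mRNA read-out, DMSO-normalised bidirectional fit.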

Assay [17] is described as follows: ATG_SREBP_CIS: Attagene CIS-FACTORIAL HepG2 Assay for human Sterol Regulatory Element Binding (SREBP) (AID 2282962). To be noted: HepG2 Attagene cis-factorial SREBP reporter, mRNA; actives raise or lower the signal. In a few lines: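 Endogenous SREBP activity read as cis-element-driven reporter transcript in transiently transfected HepG2, 24 h post-dosing; quantified via RT-PCR plus capillary electrophoresis of fluorescent fragments. Gain or loss of signal fitted relative to DMSO baseline.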

The target in assay [18] is Signal transducer and activator of transcription 3 (Homo sapiens) (UniProt P40763). The experiment in a line: ATG_STAT3_CIS: Attagene CIS-FACTORIAL HepG2 Assay for human Signal Transducer and Activator of Transcription 3 (STAT3) (AID 2282963). The conditions noted are these: HepG2, Attagene cis-factorial STAT3 reporter transcription; actives raise or lower the signal. In a few lines:
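Readout is reporter transcript quantified by RT-PCR and capillary electrophoresis, with 6-FAM primer extension and HpaI digestion. Total RNA is taken 24 h after dosing transiently transfected HepG2 carrying cis-regulated reporter units. Bidirectional fit against DMSO.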

The nature of assay [19]: ATG_TA_CIS: Attagene CIS-FACTORIAL HepG2 Assay for human TA Basal Promoter (AID 2282964). To be noted: HepG2 Attagene CIS-factorial TA basal promoter reporter; actives raise or lower the signal. In a few lines: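 Cis-factorial format in HepG2: reporters report endogenous factors, not chimeric Gal4 fusions. After 24 h treatment, reporter transcripts were measured by RT-PCR-capillary electrophoresis fluorescence, analysed bidirectionally versus DMSO.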

Assay [20] in a line: ATG_GLI_CIS: Attagene CIS-FACTORIAL HepG2 Assay for human Zinc Finger Protein GLI1 (AID 2282945). The conditions noted are these: HepG2, Attagene cis-factorial reporter mRNA, GLI element; actives raise or lower the signal. In a few lines: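 Bidirectional curve fits relative to DMSO, using reporter mRNA levels from RT-PCR plus capillary electrophoresis. Cells were HepG2 transiently carrying cis-regulated reporter constructs, harvested 24 h after dosing.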

Molecules are shown by their SMILES. Some structures have more than one record in an assay (separate samples or runs), and their calls can disagree. Calls of active or inactive are those of the source. How the source made its calls: active means hit-call score of the fitted dose curve at least 0.9, where 1 is the maximum; inactive means score below 0.9.

By AC50 is commonly meant the concentration giving half of the maximal activity seen.

Sequence of Hypoxia-inducible factor 1-alpha (Homo sapiens) (Q16665 whole entry, looked up): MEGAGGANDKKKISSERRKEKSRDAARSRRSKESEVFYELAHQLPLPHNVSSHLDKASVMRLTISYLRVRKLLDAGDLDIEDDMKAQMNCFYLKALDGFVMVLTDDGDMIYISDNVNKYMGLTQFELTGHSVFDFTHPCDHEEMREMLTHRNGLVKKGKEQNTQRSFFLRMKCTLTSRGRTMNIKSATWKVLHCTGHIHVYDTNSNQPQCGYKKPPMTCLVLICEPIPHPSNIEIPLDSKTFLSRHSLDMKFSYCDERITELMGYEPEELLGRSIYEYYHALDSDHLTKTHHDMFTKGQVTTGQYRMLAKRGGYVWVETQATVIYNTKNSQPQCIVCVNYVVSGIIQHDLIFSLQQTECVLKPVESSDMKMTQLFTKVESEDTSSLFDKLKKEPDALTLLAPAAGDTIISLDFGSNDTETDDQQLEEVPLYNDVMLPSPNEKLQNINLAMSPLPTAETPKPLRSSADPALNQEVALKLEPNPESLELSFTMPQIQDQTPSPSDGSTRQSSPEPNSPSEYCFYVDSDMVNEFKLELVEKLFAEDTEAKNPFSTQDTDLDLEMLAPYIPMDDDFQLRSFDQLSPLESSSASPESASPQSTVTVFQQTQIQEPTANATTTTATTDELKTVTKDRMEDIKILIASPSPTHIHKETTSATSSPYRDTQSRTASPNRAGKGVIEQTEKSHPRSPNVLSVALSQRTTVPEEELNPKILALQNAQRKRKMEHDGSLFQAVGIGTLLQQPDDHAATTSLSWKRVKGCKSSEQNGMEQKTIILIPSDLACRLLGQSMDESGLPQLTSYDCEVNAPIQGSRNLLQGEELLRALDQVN
Sequence of Signal transducer and activator of transcription 3 (Homo sapiens) (P40763 whole entry, looked up): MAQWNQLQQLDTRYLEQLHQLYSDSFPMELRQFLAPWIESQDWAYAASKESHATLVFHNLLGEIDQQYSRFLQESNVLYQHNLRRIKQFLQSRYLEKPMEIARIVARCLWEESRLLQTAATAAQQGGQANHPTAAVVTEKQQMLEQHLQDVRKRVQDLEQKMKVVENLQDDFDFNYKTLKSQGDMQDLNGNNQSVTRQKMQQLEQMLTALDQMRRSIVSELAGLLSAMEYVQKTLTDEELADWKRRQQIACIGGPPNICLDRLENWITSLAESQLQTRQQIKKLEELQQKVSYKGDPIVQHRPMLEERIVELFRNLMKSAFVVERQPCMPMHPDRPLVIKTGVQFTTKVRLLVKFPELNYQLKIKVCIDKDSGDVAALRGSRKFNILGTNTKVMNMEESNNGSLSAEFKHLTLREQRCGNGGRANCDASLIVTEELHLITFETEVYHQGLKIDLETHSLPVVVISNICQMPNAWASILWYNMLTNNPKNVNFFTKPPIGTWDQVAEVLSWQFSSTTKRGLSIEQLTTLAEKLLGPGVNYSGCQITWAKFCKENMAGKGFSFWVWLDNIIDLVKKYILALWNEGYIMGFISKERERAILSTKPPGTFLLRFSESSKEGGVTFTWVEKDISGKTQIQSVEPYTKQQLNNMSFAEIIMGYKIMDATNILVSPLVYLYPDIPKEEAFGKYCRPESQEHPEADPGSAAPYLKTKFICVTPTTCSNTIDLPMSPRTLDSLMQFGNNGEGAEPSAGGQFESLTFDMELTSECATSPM
Sequence of Bile acid receptor (Homo sapiens) (Q96RI1 whole entry, looked up): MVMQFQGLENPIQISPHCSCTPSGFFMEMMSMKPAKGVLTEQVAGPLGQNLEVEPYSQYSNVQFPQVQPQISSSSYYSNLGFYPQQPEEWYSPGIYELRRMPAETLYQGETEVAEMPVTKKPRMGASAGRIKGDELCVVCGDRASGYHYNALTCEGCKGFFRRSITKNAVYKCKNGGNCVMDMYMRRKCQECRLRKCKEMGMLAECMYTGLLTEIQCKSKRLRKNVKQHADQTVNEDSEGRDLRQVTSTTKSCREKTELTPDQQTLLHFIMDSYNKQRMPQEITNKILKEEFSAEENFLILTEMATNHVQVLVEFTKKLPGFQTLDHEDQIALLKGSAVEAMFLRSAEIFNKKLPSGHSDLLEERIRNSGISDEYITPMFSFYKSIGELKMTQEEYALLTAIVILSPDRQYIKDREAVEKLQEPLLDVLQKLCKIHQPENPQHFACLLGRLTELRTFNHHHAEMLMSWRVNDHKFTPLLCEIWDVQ
Sequence of Heat shock factor protein 1 (Homo sapiens) (Q00613 whole entry, looked up): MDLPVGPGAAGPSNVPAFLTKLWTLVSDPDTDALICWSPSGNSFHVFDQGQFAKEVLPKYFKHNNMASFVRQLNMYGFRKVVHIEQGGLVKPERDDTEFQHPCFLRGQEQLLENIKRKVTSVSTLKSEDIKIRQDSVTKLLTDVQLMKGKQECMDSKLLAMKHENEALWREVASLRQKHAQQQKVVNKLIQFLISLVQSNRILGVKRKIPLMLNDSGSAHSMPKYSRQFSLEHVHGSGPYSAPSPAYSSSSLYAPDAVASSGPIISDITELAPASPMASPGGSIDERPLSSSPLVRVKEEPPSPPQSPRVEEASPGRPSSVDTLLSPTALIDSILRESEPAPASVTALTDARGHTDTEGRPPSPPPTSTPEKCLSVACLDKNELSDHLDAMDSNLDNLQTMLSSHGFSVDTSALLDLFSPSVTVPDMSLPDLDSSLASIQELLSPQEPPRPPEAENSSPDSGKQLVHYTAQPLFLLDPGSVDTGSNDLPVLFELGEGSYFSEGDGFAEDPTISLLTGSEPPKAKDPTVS
Sequence of Transcription factor Sp1 (Homo sapiens) (P08047 whole entry, looked up, the tested form may be a part): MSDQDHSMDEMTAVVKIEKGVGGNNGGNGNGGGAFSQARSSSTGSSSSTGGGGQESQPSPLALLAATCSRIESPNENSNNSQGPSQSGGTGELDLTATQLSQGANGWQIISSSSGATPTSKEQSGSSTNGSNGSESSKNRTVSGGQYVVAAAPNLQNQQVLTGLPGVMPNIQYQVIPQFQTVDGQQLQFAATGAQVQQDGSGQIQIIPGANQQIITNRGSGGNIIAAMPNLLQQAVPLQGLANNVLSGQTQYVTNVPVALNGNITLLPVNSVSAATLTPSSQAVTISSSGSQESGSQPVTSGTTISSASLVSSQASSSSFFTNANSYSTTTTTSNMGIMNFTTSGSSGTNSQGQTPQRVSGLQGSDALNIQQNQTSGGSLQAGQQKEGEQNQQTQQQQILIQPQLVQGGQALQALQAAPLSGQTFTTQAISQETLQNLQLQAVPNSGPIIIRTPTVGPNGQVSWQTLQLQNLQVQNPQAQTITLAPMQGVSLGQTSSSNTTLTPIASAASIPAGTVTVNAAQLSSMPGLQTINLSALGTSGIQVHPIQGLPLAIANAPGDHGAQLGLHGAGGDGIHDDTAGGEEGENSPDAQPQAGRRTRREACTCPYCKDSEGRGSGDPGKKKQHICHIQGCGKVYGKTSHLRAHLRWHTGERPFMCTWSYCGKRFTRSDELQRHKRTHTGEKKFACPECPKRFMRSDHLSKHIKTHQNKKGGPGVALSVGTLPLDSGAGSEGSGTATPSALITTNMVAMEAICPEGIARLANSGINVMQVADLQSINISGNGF
Sequence of Paired box protein Pax-6 (Homo sapiens) (P26367 whole entry, looked up): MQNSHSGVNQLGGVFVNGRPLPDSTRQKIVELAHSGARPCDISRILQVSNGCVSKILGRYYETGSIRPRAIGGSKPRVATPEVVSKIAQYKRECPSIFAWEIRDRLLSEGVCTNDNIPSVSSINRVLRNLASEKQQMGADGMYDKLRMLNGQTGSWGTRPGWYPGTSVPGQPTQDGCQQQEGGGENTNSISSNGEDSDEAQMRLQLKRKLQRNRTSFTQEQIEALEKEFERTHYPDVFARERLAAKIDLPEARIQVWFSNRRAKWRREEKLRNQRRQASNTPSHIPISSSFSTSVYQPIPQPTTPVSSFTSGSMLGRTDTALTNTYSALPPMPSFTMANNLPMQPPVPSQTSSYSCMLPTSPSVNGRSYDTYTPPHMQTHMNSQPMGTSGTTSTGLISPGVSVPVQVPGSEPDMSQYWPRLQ
Sequence of Hepatocyte nuclear factor 6 (Homo sapiens) (Q9UBC0 whole entry, looked up): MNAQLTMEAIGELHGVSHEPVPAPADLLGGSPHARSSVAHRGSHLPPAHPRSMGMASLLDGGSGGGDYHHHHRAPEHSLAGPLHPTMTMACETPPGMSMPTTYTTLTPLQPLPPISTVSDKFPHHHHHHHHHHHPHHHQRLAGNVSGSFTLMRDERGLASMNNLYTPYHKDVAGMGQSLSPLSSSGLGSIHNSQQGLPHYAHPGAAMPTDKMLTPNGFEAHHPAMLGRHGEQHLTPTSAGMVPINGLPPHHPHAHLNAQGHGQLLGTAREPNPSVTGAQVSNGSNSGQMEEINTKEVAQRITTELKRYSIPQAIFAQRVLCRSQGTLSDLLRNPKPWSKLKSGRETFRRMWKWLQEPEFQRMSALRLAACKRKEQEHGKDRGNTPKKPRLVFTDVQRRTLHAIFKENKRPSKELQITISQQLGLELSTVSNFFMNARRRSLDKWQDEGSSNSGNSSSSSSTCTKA

Take `CCCCOC(=O)C(C)Oc1ccc(Oc2ccc(C(F)(F)F)cn2)cc1` (centres undefined): the result in assay [1], in assay [2], in [3], in assay [4], in assay [5] and in assay [6] was inactive. The result in assay [7], in assay [8], in assay [9], in [10], in [11] and in assay [14] was inactive. Besides, the call in [15], in assay [16], in assay [17], in [18] and in assay [19] was inactive. Also, the AC50 in assay [12] was 56.4 µM (active); in [13], 50 µM (active).

In the case of `CCN(CC)C(=O)c1cccc(C)c1`, the result in assay [20], in [1], in assay [2], in assay [3], in [4] and in assay [5] was inactive. Also, the result in assay [6], in [7], in assay [8], in [9], in assay [11] and in assay [12] was inactive. In addition, the result in [13], in [14], in assay [15], in assay [16], in assay [17] and in assay [18] was inactive. Further, the compound was called inactive in [19]. Also, the AC50 in assay [12] is 40.2 µM (active).

With `N#CSCSc1nc2ccccc2s1`, the outcome in assay [1], in [2], in assay [3], in [4], in assay [5] and in assay [6] was inactive. Also, the call in assay [7], in [8], in [9], in assay [10], in [11] and in [12] was inactive. The compound was called inactive in assay [13], in [14], in assay [15], in assay [16], in assay [17] and in [18]. The outcome in assay [19] was inactive. Besides, the AC50 in [3] is 3.07 µM (active); in assay [8], 18.1 µM (active); in assay [11], 11.1 µM (active); in assay [12], 3.49 µM (active); in assay [13] it was 2.81 µM (active); in [16], 17.8 µM (active).

The record behind these values is PubChem BioAssay (EPA / NIEHS).
